From PubChem BioAssay (NCATS)
Inconclusive results are not listed. Where a call stands in place of a potency, no number is given. Calls of active or inactive are those of the source. Calls come from the whole dose curve; as a rule, active = well fitted inhibition curve with a large enough effect; inconclusive = small, poorly fitted or top-dose-only effect; inactive = flat fitted curve, though single readings scatter. Peptide text beside a SMILES is read from it.

What follows are compounds tested on P93_24 (assay: qHTS profiling for inhibitors of Plasmodium falciparum proliferation (AID 504749; note: nearly all actives have a fitted effect of over 60% in size)). Conditions: P. falciparum in erythrocytes, SYBR Green DNA, 72 h; series mostly up to 12.8 µM.
In short: (§1)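 Three-day growth assay of blood-stage parasites in erythrocytes (0.3% parasitemia, 2.5% hematocrit) at 37 C, 5% CO2, quantified by SYBR Green DNA staining after overnight detergent lysis.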
Potency is the fitted concentration of half-maximal effect.

| SMILES | Potency |
| --- | --- |
| CN(C)CCCOC1C(C(O)CO)OC2OC(C)(C)O[C@@H]21 (stereo partly specified) | inactive |
| CCC(C)C(=O)OC1CCC=C2C=CC(C)C(CCC3CC(O)CC(=O)O3)[C@@H]21 (stereo partly specified) | inactive |
| CC(=O)OC1CCC2C3CCc4cc(O)ccc4C3CCC12C (stereo unspecified) | inactive |
| CC[C@@]12CCCN3CCc4c(n(c5ccccc45)[C@](O)(C(=O)OC)C1)C32 (stereo partly specified) | inactive |
| NC(C(=O)O)[C@@H]1CC(Cl)=NO1 (stereo partly specified) | 1 µM (active) |
| CN1CC(=O)N=C1N | inactive |
| OCC1OC([S-])[C@H](O)C(O)C1O.[Au+] (stereo partly specified) | inactive |
| CC(C)C1CCC(C(=O)NC(Cc2ccccc2)C(=O)O)CC1 (stereo unspecified) | inactive |
| CCC(CCC(C)C1CCC2C3CC=C4CC(O)CC[C@@]4(C)C3CC[C@@]12C)C(C)C (stereo partly specified) | inactive |
| C[C@]12CCC(=O)C=C1CCC1C2C(=O)C[C@]2(C)C1CC[C@]2(O)C(=O)CO (stereo partly specified) | inactive |
| OCC1O[C@H](OC2C(CO)O[C@@](O)(CO)C2O)C(O)C(O)C1O (stereo partly specified) | inactive |
| CC1(C)OC2CO[C@]3(COS(N)(=O)=O)OC(C)(C)OC3C2O1 (stereo partly specified) | inactive |
| CC1(C)OC2CC(=O)OC[C@@]23C1CC(=O)[C@]1(C)C3CC[C@@]2(C)C(c3ccoc3)OC(=O)C3O[C@@]321 (stereo partly specified) | inactive |
| CCOC(=O)C1=CC(OC(CC)CC)C(NC(C)=O)C(N)C1 (stereo unspecified) | inactive |
| COC1C=CO[C@@]2(C)Oc3c(C)c(O)c4c(O)c(c5c(nc6cc(C)ccn65)c4c3C2=O)NC(=O)/C(C)=C\C=CC(C)C(O)[C@@H](C)C(O)C(C)[C@@H](OC(C)=O)C1C (stereo partly specified) | 3.98 µM (active) |
| COC(=O)C(Cc1ccccc1)NC(=O)C(N)CC(=O)O (stereo not drawn) (H-Asp-Phe-OMe; configuration not given here) | inactive |
| C[C@]12C=CC(=O)C=C1CCC1C2C(O)C[C@]2(C)C1CC[C@]2(O)C(=O)CO (stereo partly specified) | inactive |

| SMILES | Potency |
| --- | --- |
| CC1(C)S[C@H]2C(NC(=O)[C@@H](N)c3ccc(O)cc3)C(=O)N2[C@@H]1C(=O)O (stereo partly specified) | inactive |
| CC(C)=CCC[C@](C)(O)C1CC=C(C)CC1 (stereo partly specified) | inactive |
| CO[C@]12C(COC(N)=O)C3=C(C(=O)C(C)=C(N)C3=O)N1CC1NC12 (stereo partly specified) | 1 µM (active) |
| C[C@]1(c2ccccc2)OC(C(=O)O)=CC1=O | inactive |
| CC(=O)N[C@H](CC(C)C)C(=O)O | inactive |
| COc1ccc2cc(C(C)CO)ccc2c1 (stereo unspecified) | inactive |
| COC1C=CO[C@@]2(C)Oc3c(C)c(O)c4c(O)c(c(C=NN5CCN(C)CC5)c(O)c4c3C2=O)NC(=O)/C(C)=C\C=CC(C)C(O)[C@@H](C)C(O)C(C)[C@H](OC(C)=O)C1C (stereo partly specified) | 0.251 µM (active) |
| CC1CCC(C(C)C)C(=O)C1 (stereo unspecified) | inactive |
| CNC1CC(N)[C@H](O)[C@@H](O[C@@H]2OC(CO)C3OC4(OC(C(N)CO)C(O)C(O)C4O)O[C@@H]3[C@H]2O)C1O (stereo partly specified) | inactive |
| CCCC(=O)O[C@]1(C(=O)CO)CCC2[C@@H]3CCC4=CC(=O)CC[C@]4(C)C3C(O)C[C@]21C (stereo partly specified) | inactive |
| CC(=O)[C@]1(O)CCC2C3C=C(Cl)C4=CC(=O)C5CC5[C@@]4(C)C3CC[C@]21C (stereo partly specified) | inactive |
| CC(=O)N[C@@H]1C(O)OC(CO)C(O)C1O (stereo partly specified) | inactive |
| C/C1=C2N=C(/C=C3N=C(/C(C)=C4\[N-]C(C)(C5N=C1C(C)(CCC(=O)NCC(C)OP(=O)([O-])O[C@H]1C(O)C(n6cnc7cc(C)c(C)cc76)O[C@@H]1CO)C5CC(N)=O)C(C)(CC(N)=O)C4CCC(N)=O)C(C)(CC(N)=O)C\3CCC(N)=O)C(C)(C)C/2CCC(N)=O.[CH2-]C1OC(n2cnc3c(N)ncnc32)C(O)C1O.[Co] (stereo partly specified) | inactive |
| CNC1C(OC2C(O[C@@H]3C(O)C(O)[C@@H](N=C(N)N)C(O)C3N=C(N)N)OC(C)[C@@]2(O)CO)OC(CO)C(O)C1O (stereo partly specified) | inactive |
| COc1cc(C2c3cc4c(cc3C(O[C@@H]3OC5COC(c6cccs6)OC5C(O)C3O)C3COC(=O)C23)OCO4)cc(OC)c1O (stereo partly specified) | 1.58 µM (active) |
| Nc1nc2ncc(CNc3ccc(C(=O)NC(CCC(=O)O)C(=O)O)cc3)nc2c(=O)[nH]1 (stereo unspecified) | inactive |

What follows are compounds tested on P94_40 in the same assay as above. Conditions: P. falciparum in erythrocytes, SYBR Green DNA, 72 h; series mostly up to 12.8 µM.
In short: as §1

| SMILES | Potency |
| --- | --- |
| CN(C)CCCOC1C(C(O)CO)OC2OC(C)(C)O[C@@H]21 (stereo partly specified) | inactive |
| CCC(C)C(=O)OC1CCC=C2C=CC(C)C(CCC3CC(O)CC(=O)O3)[C@@H]21 (stereo partly specified) | inactive |
| CC(=O)OC1CCC2C3CCc4cc(O)ccc4C3CCC12C (stereo unspecified) | inactive |
| CC[C@@]12CCCN3CCc4c(n(c5ccccc45)[C@](O)(C(=O)OC)C1)C32 (stereo partly specified) | inactive |
| NC(C(=O)O)[C@@H]1CC(Cl)=NO1 (stereo partly specified) | 1.12 µM (active) |
| CN1CC(=O)N=C1N | inactive |
| OCC1OC([S-])[C@H](O)C(O)C1O.[Au+] (stereo partly specified) | inactive |
| CCC(CCC(C)C1CCC2C3CC=C4CC(O)CC[C@@]4(C)C3CC[C@@]12C)C(C)C (stereo partly specified) | inactive |
| C[C@]12CCC(=O)C=C1CCC1C2C(=O)C[C@]2(C)C1CC[C@]2(O)C(=O)CO (stereo partly specified) | inactive |
| OCC1O[C@H](OC2C(CO)O[C@@](O)(CO)C2O)C(O)C(O)C1O (stereo partly specified) | inactive |
| CC1(C)OC2CO[C@]3(COS(N)(=O)=O)OC(C)(C)OC3C2O1 (stereo partly specified) | inactive |
| CC1(C)OC2CC(=O)OC[C@@]23C1CC(=O)[C@]1(C)C3CC[C@@]2(C)C(c3ccoc3)OC(=O)C3O[C@@]321 (stereo partly specified) | inactive |
| CCOC(=O)C1=CC(OC(CC)CC)C(NC(C)=O)C(N)C1 (stereo unspecified) | inactive |
| COC1C=CO[C@@]2(C)Oc3c(C)c(O)c4c(O)c(c5c(nc6cc(C)ccn65)c4c3C2=O)NC(=O)/C(C)=C\C=CC(C)C(O)[C@@H](C)C(O)C(C)[C@@H](OC(C)=O)C1C (stereo partly specified) | 5.01 µM (active) |
| COC(=O)C(Cc1ccccc1)NC(=O)C(N)CC(=O)O (stereo not drawn) (H-Asp-Phe-OMe; configuration not given here) | inactive |
| C[C@]12C=CC(=O)C=C1CCC1C2C(O)C[C@]2(C)C1CC[C@]2(O)C(=O)CO (stereo partly specified) | inactive |
| CC1(C)S[C@H]2C(NC(=O)[C@@H](N)c3ccc(O)cc3)C(=O)N2[C@@H]1C(=O)O (stereo partly specified) | inactive |

| SMILES | Potency |
| --- | --- |
| CC(C)=CCC[C@](C)(O)C1CC=C(C)CC1 (stereo partly specified) | inactive |
| CO[C@]12C(COC(N)=O)C3=C(C(=O)C(C)=C(N)C3=O)N1CC1NC12 (stereo partly specified) | 0.891 µM (active) |
| C[C@]1(c2ccccc2)OC(C(=O)O)=CC1=O | inactive |
| CC(=O)N[C@H](CC(C)C)C(=O)O | inactive |
| COc1ccc2cc(C(C)CO)ccc2c1 (stereo unspecified) | inactive |
| COC1C=CO[C@@]2(C)Oc3c(C)c(O)c4c(O)c(c(C=NN5CCN(C)CC5)c(O)c4c3C2=O)NC(=O)/C(C)=C\C=CC(C)C(O)[C@@H](C)C(O)C(C)[C@H](OC(C)=O)C1C (stereo partly specified) | 0.282 µM (active) |
| CC1CCC(C(C)C)C(=O)C1 (stereo unspecified) | inactive |
| CNC1CC(N)[C@H](O)[C@@H](O[C@@H]2OC(CO)C3OC4(OC(C(N)CO)C(O)C(O)C4O)O[C@@H]3[C@H]2O)C1O (stereo partly specified) | inactive |
| CCCC(=O)O[C@]1(C(=O)CO)CCC2[C@@H]3CCC4=CC(=O)CC[C@]4(C)C3C(O)C[C@]21C (stereo partly specified) | inactive |
| CC(=O)[C@]1(O)CCC2C3C=C(Cl)C4=CC(=O)C5CC5[C@@]4(C)C3CC[C@]21C (stereo partly specified) | inactive |
| CC(=O)N[C@@H]1C(O)OC(CO)C(O)C1O (stereo partly specified) | inactive |
| C/C1=C2N=C(/C=C3N=C(/C(C)=C4\[N-]C(C)(C5N=C1C(C)(CCC(=O)NCC(C)OP(=O)([O-])O[C@H]1C(O)C(n6cnc7cc(C)c(C)cc76)O[C@@H]1CO)C5CC(N)=O)C(C)(CC(N)=O)C4CCC(N)=O)C(C)(CC(N)=O)C\3CCC(N)=O)C(C)(C)C/2CCC(N)=O.[CH2-]C1OC(n2cnc3c(N)ncnc32)C(O)C1O.[Co] (stereo partly specified) | inactive |
| O=C1OC(CO)C(O)C(O)C1O (stereo unspecified) | inactive |
| CNC1C(OC2C(O[C@@H]3C(O)C(O)[C@@H](N=C(N)N)C(O)C3N=C(N)N)OC(C)[C@@]2(O)CO)OC(CO)C(O)C1O (stereo partly specified) | inactive |
| COc1cc(C2c3cc4c(cc3C(O[C@@H]3OC5COC(c6cccs6)OC5C(O)C3O)C3COC(=O)C23)OCO4)cc(OC)c1O (stereo partly specified) | 1.26 µM (active) |
| Nc1nc2ncc(CNc3ccc(C(=O)NC(CCC(=O)O)C(=O)O)cc3)nc2c(=O)[nH]1 (stereo unspecified) | inactive |
